About 83,000 compounds went through this panel and 20% of them were active in at least one assay; those are over-represented in the sample as a whole.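 Growth was measured after 48 h exposure to one concentration of compound in 96-well plates. Values under 10 count as active.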 Calls of active or inactive are those of the source.
Each compound was assayed on ACHN renal (assay: NCI-60 one-dose screen, 48 h (100 = growth as untreated, 0 = no growth, -100 = all killed)). Settings: 10 µM unless noted.
In the case of `Cn1cc(-c2nnc(N)nc2-c2c[nH]c3ccc(Br)cc23)c2cc(Br)ccc21`, the growth is reported as 94.7% (inactive). For `COc1ccc2[nH]cc(-c3nc(N)nnc3-c3cn(C)c4ccc(Br)cc34)c2c1`, the growth was 40.5% (inactive). `C#CCN(C)CCCOc1ccc(NCc2ccc(C(=O)NO)cc2)cc1Cl` was tested, and the growth was 9.03% (active). `CCN(CC)c1ccc(/C=N/NC(=O)c2ccc(NS(C)(=O)=O)cc2)c(O)c1` was tested, and the growth was 15.9% (inactive). In the case of `O=C(CCCCCCN1CC(=O)N2[C@@H](c3ccc(Cl)s3)c3[nH]c4ccccc4c3C[C@H]2C1=O)NO`, the growth is reported as 66.8% (inactive). With `CC1(C)CC[C@]23CC[C@]4(C)[C@H](CC[C@@H]5[C@@]6(C)CC[C@H](N)C(C)(C)[C@@H]6CC[C@]54C)[C@H]2[C@H]1OC3` the growth was 36.5% (inactive). `Cc1ccc(S(=O)(=O)NCCCNc2nc(Nc3ccc(N4CCN(C)CC4)cc3)nc3ccsc23)cc1` was tested, and the growth was 11.7% (inactive). With `N#Cc1nc(-c2ccccc2)oc1N1CCC(C2(C(F)(F)F)N=N2)CC1` the growth was 102% (inactive). In the case of `O=C(CCCCCCN1CC(=O)N2[C@@H](c3cccs3)c3[nH]c4ccccc4c3C[C@H]2C1=O)NO`, the growth is reported as 96.7% (inactive). With `O=C(CCCCCCNC(=O)C(O)(O)C(F)(F)F)Nc1nc2ccccc2s1` the growth was -22.7% (active). In the case of `CNC(=O)c1cc(Oc2ccc3c(c2)sc2nc(-c4ccc(N(C)C)cc4)cn23)ccn1`, the growth is reported as 21.7% (inactive). For `CC1=C(C)C(=O)C(Nc2cccc(C)c2)=C(Br)C1=O`, the growth was 95.7% (inactive). With `CC(=C(c1ccc(OCCCN(C)C)cc1)c1ccc(OCCCN(C)C)cc1)c1ccc(Cl)cc1` the growth was 92.6% (inactive). With `COc1cc(C(=O)c2cc(C(C)=O)c3cccc(C)n23)cc(OC)c1OC` the growth was 51.4% (inactive). For `C#Cc1nc(/C=C/CCCCCCC(=O)NO)cs1`, the growth was -39.1% (active). With `CCCCCc1ccc(S(=O)(=O)Nc2cc(-c3csc(N)n3)ccc2OC)cc1` the growth was 98% (inactive). With `CCCc1cc2cc(-n3nc(CC)c4c3CC(C)(C)CC4=O)cc(NC3CCC(O)CC3)c2c(=O)[nH]1` (stereo not drawn) the growth was 8.86% (active). `Cc1ccc(-c2cc3nc(C(Cl)Cl)nc(-c4ccc(S(=O)(=O)N(C)C)cc4)n3n2)cc1` was tested, and the growth was 83.2% (inactive).

Each compound was assayed on CAKI-1 renal in the same assay as above. Settings: 10 µM unless noted.
With `CCc1cc2c(cc1Cl)nc1c(=O)[nH]c(=O)nc-1n2CCOCC(C)(C)C` the growth was 70.8% (inactive). In the case of `Cc1cc(=O)[nH]c(O)c1C#N`, the growth is reported as 90.6% (inactive). In the case of `CC1(C)CC[C@]23CC[C@]4(C)[C@H](CC[C@@H]5[C@@]6(C)CC[C@H](NCO)C(C)(C)[C@@H]6CC[C@]54C)[C@H]2[C@H]1OC3`, the growth is reported as 29.3% (inactive). In the case of `CC(C)[C@H]1c2[nH]c3ccccc3c2C[C@H]2C(=O)N(CCCCCCC(=O)NO)CC(=O)N12`, the growth is reported as 86.2% (inactive). For `Cn1cc(-c2nc(N)nnc2-c2c[nH]c3ccc(Br)cc23)c2cc(F)ccc21`, the growth was 67.8% (inactive). In the case of `CCCCCCCCCCCC(=O)NC(C)(C)C(=O)N1CCCC1C(=O)NC(C)(C)C(=O)NC(C)(C)C(=O)N1CCCC1C(=O)NC(C)(C)C(=O)NC(C)(C)C(=O)N1CCCC1C(=O)NC(C)C(=O)NCCC(=O)NC(C)C(=O)NC(C)(C)C(=O)NC(C)(C)C(=O)NC(C)(C)C(=O)NCCC(=O)NC(C)(C)C(=O)NC(C)(C)C(=O)NC(C)(C)C(=O)NC(C)C(=O)NCCC(=O)O` (stereo not drawn), the growth is reported as -94.2% (active). `CN1CCN(c2ccc(Nc3nc(NCCNC(=O)c4ccccc4)c4sccc4n3)cc2)CC1` was tested, and the growth was 48.3% (inactive). For `Cc1[nH]c(C(=O)Nc2ccccc2OCc2cccc(C(=O)NCCN)c2)cc1Cl`, the growth was 90.2% (inactive). For `CCCc1[nH]c(-c2cc(N)ccc2Cl)c2c1C(=O)CCCC2`, the growth was 76.3% (inactive). With `O=C(Nc1ccc(N=Cc2c(O)[nH]c3ccccc23)cc1)Nc1ccc(S(=O)(=O)Nc2ncccn2)cc1` the growth was 94.8% (inactive). With `CC1=Cc2ccccc2OC12C=Cc1ccccc1O2` (stereo not drawn) the growth was 78.5% (inactive). In the case of `NS(=O)(=O)c1ccc(CCn2c(-c3ccc(C(=O)O)cc3)nc(-c3ccccc3)c2-c2ccccc2)cc1`, the growth is reported as 88.7% (inactive). `COc1ccc(/C=N\NC(=O)c2cnn(CC(O)c3ccccc3)c2N)cc1OCc1ccc(Cl)cc1` (stereo not drawn) was tested, and the growth was 71% (inactive). In the case of `CNc1sc(S(=O)(=O)NC)nc1S(=O)(=O)c1ccc(C)cc1`, the growth is reported as 91.9% (inactive). In the case of `C=C(C)[C@@H]1CC[C@]2(C(=O)N3CCN(C)CC3)CC[C@]3(C)[C@H](CC[C@@H]4[C@@]5(C)CC[C@H](OP(=O)(OCC)OCC)C(C)(C)[C@@H]5CC[C@]43C)[C@@H]12`, the growth is reported as 61.2% (inactive). In the case of `NS(=O)(=O)c1ccc(Nc2nc(Nc3ccccc3)nc(N3N=C(c4ccc(Cl)cc4)CC3c3ccc(Cl)cc3)n2)cc1` (stereo not drawn), the growth is reported as 42.7% (inactive). For `COc1cc(C(C)=C(c2ccc(OCCN(C)C)cc2)c2ccc(OCCN(C)C)cc2)ccc1F`, the growth was 101% (inactive). In the case of `CN1CCN(c2ccc(Nc3nc(NCCCNS(=O)(=O)c4ccc(F)cc4)c4sccc4n3)cc2)CC1`, the growth is reported as 67.6% (inactive). `CCOC(=O)c1c(NC(=O)c2ccc(C(F)(F)F)cc2)sc2c(CN3CCN(C)CC3)c(O)ccc12` was tested, and the growth was -66% (active). `CC(O)c1cccc(/C(N)=N/C(N)=N/c2nc3ccccc3s2)c1` (stereo not drawn) was tested, and the growth was 101% (inactive). `C#Cc1cc(C(=O)Nc2ccc(CNCCN3CCOCC3)c(C(F)(F)F)c2)ccc1C` was tested, and the growth was 82.7% (inactive). For `COc1ccc(/C=N/NC(=O)CSc2nc(-c3cnccn3)cc(-c3cccs3)c2C#N)cc1`, the growth was 48.3% (inactive). With `Cn1cc(-c2nnc(N)nc2-c2c[nH]c3ccc(Br)cc23)c2cc(Br)ccc21` the growth was 85.9% (inactive). For `COc1ccc2[nH]cc(-c3nc(N)nnc3-c3cn(C)c4ccc(Br)cc34)c2c1`, the growth was 29.1% (inactive). With `C#CCN(C)CCCOc1ccc(NCc2ccc(C(=O)NO)cc2)cc1Cl` the growth was 8.63% (active). In the case of `CCN(CC)c1ccc(/C=N/NC(=O)c2ccc(NS(C)(=O)=O)cc2)c(O)c1`, the growth is reported as 18.8% (inactive). In the case of `O=C(CCCCCCN1CC(=O)N2[C@@H](c3ccc(Cl)s3)c3[nH]c4ccccc4c3C[C@H]2C1=O)NO`, the growth is reported as 48.8% (inactive). With `CC1(C)CC[C@]23CC[C@]4(C)[C@H](CC[C@@H]5[C@@]6(C)CC[C@H](N)C(C)(C)[C@@H]6CC[C@]54C)[C@H]2[C@H]1OC3` the growth was 1.94% (active). In the case of `Cc1ccc(S(=O)(=O)NCCCNc2nc(Nc3ccc(N4CCN(C)CC4)cc3)nc3ccsc23)cc1`, the growth is reported as 14.5% (inactive). In the case of `N#Cc1nc(-c2ccccc2)oc1N1CCC(C2(C(F)(F)F)N=N2)CC1`, the growth is reported as 84.8% (inactive). With `O=C(CCCCCCN1CC(=O)N2[C@@H](c3cccs3)c3[nH]c4ccccc4c3C[C@H]2C1=O)NO` the growth was 88.5% (inactive). `O=C(CCCCCCNC(=O)C(O)(O)C(F)(F)F)Nc1nc2ccccc2s1` was tested, and the growth was -17.8% (active). With `CNC(=O)c1cc(Oc2ccc3c(c2)sc2nc(-c4ccc(N(C)C)cc4)cn23)ccn1` the growth was 32.3% (inactive). With `CC1=C(C)C(=O)C(Nc2cccc(C)c2)=C(Br)C1=O` the growth was 99.3% (inactive). `CC(=C(c1ccc(OCCCN(C)C)cc1)c1ccc(OCCCN(C)C)cc1)c1ccc(Cl)cc1` was tested, and the growth was 92.6% (inactive). In the case of `COc1cc(C(=O)c2cc(C(C)=O)c3cccc(C)n23)cc(OC)c1OC`, the growth is reported as 33.5% (inactive). In the case of `C#Cc1nc(/C=C/CCCCCCC(=O)NO)cs1`, the growth is reported as -11.4% (active). `CCCCCc1ccc(S(=O)(=O)Nc2cc(-c3csc(N)n3)ccc2OC)cc1` was tested, and the growth was 88.4% (inactive). For `CCCc1cc2cc(-n3nc(CC)c4c3CC(C)(C)CC4=O)cc(NC3CCC(O)CC3)c2c(=O)[nH]1` (stereo not drawn), the growth was 19.6% (inactive). In the case of `Cc1ccc(-c2cc3nc(C(Cl)Cl)nc(-c4ccc(S(=O)(=O)N(C)C)cc4)n3n2)cc1`, the growth is reported as 82.2% (inactive).
